Measurements reported in PubChem BioAssay (NCATS).
Where “and” joins values, the source holds several entries; their conditions need not be identical. Identical values can stand only once. Inconclusive results are not listed. Where a call stands in place of a potency, no number is given. Some compounds were tested as several samples or in several runs, with calls that do not always agree. Calls of active or inactive are those of the source. The call rests on the fitted dose curve; in most records, active means well fitted curve in the direction sought with a large enough effect; inconclusive means small, poorly fitted or top-dose-only effect, or another doubt; inactive means no such curve, though single readings can be large; an effect the other way counts as inactive or inconclusive.

Columns and labels:
[1] = molecular target: Cytochrome P450 3A7 (Homo sapiens) (UniProt P24462); assay: Cytochrome P450 family 3 subfamily A member 7 (CYP3A7) small molecule antagonists: luciferase biochemical qHTS assay (AID 1963596); further: nearly all actives have a fitted effect of over 40% in size
Chain of Cytochrome P450 3A7 (Homo sapiens) (P24462 whole entry, looked up): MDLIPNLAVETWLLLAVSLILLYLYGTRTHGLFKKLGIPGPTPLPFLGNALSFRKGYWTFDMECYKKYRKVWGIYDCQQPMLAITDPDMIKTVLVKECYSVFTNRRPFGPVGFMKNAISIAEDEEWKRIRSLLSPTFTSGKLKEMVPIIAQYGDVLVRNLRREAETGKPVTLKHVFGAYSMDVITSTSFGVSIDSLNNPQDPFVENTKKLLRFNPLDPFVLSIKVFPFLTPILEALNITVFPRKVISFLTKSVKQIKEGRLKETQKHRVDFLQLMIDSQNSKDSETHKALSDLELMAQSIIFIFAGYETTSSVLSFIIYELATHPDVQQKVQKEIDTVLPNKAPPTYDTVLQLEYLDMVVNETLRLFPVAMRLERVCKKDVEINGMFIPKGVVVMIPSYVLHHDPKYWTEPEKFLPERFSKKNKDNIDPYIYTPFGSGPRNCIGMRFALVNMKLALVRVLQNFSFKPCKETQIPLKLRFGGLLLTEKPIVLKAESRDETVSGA
In short: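 Compounds were screened in qHTS format for interference with CYP3A7 turnover of a proluciferin substrate. Reactions ran 1 h at room temperature after NADPH regeneration solution was added, then luciferin product was detected by luminescence.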

[2] = Viability qHTS for spleen associated tyrosine kinase inhibitor (SYKi) naive MV4-11 cells (AID 1963823); further: nearly all actives have a fitted effect of over 40% in size; further: potency means the concentration at half of the fitted maximal effect
In short: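 CellTiter-Glo luminescence, 10 min room-temperature incubation, gave viability. Cells: naive MV4-11 (500/well), treated 72 hr at 37 C, 5% CO2.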

[3] = Viability qHTS for spleen associated tyrosine kinase inhibitor (SYKi) drug resistant MV4-11 cells (AID 1963824); further: nearly all actives have a fitted effect of over 35% in size; further: potency means the concentration at half of the fitted maximal effect
In short: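 CellTiter-Glo luminescence, read 10 min after reagent addition, reports viability after a 72 hr compound exposure. Cells are an MV4-11 line made resistant to SYK inhibition, seeded at 500 per well onto compound-containing plates.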

[4] = Cellular viability qHTS for adrenocortical cancer (ACC) cell line SW-13 (AID 1963989); settings: SW-13 ACC cells viability, CellTiter-Glo, 48 h; activity (max response): stronger effect = lower value; further: nearly all actives have a fitted effect of over 65% in size; further: potency means the concentration at half of the fitted maximal effect;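 on activity (max response): cells grown in serum-free medium with ITS supplement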
In short: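 Luminescent ATP read-out (CellTiter-Glo, 20 min at room temperature) measured metabolically competent SW-13 cells after 48 h compound treatment. Final concentrations spanned up to 46 uM; bortezomib served as positive control.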

[5] = Cellular viability qHTS for adrenocortical cancer (ACC) cell line NCI-H295R (AID 1963990); further: nearly all actives have a fitted effect of over 60% in size; further: potency means the concentration at half of the fitted maximal effect
In short: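 IC50 and maximal efficacy derive from four-parameter logistic modelling of titration curves, with reads scaled between DMSO-only wells (0%) and doxorubicin hydrochloride (100% inhibition). Compounds spanned up to 46 uM over 48 h.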

Row | Structure (SMILES) | Potency [1] | Potency [2] | Potency [3] | activity (max response) [4] | Potency [5] | Potency [4] | activity change, negative = inhibition [1] | viability (% of control) [2] | viability, % of control [3] | activity change, negative = viability loss [5]
1 | CN(C(=O)C(Cl)Cl)c1ccc(OC(=O)c2ccco2)cc1 | inactive | inactive | inactive | -5.24% (inactive) | inactive |  |  |  |  | 
2 | NC(=Nc1ccccc1)Nc1ccccc1 | inactive | 38.6 µM (active) and inactive | 34.4 µM (active) | -1.07% (inactive) | inactive |  |  |  |  | 
3 | O=C(NCN1CCOCC1)c1cnccn1 | inactive | inactive | inactive | -5.4% (inactive) | inactive |  |  |  |  | 
4 | NC(=O)NC1NC(=O)NC1=O (stereo not given) | inactive | inactive | inactive | 10.7% (inactive) | inactive |  |  |  |  | 
5 | COc1ccc(C(=O)NCc2ccc(OCCN(C)C)cc2)cc1OC | inactive | inactive | inactive | 1.66% (inactive) | inactive |  |  |  |  | 
6 | Cc1ccc(=O)n(-c2ccccc2)c1 | inactive | inactive | inactive | 13.5% (inactive) | inactive |  |  |  |  | 
7 | C=CCNC(N)=S | inactive | inactive | inactive | 13% (inactive) | inactive |  |  |  |  | 
8 | CC(O)CCCCn1c(=O)c2c(ncn2C)n(C)c1=O (stereo not given) | inactive | inactive | inactive | 7.24% (inactive) | inactive |  |  |  |  | 
9 | Cc1nc2n(c(=O)c1CCN1CCC(c3noc4cc(F)ccc34)CC1)CCC[C@H]2O | inactive | inactive | inactive | 4.14% (inactive) | inactive |  |  |  |  | 
10 | CC1=NS(=O)(=O)c2cc(Cl)ccc2N1 | inactive | inactive | inactive | 8.23% (inactive) | inactive |  |  |  |  | 
11 | COC(=O)c1cc(Cl)ccc1OC | inactive | inactive | inactive | -2.06% (inactive) | inactive |  |  |  |  | 
12 | C[C@H]1C[C@H](O)c2ccsc2S1(=O)=O | inactive | inactive | inactive | 10.4% (inactive) | inactive |  |  |  |  | 
13 | CCOC(=O)[C@H](CCc1ccccc1)N[C@@H](C)C(=O)N1C(=O)N(C)C[C@H]1C(=O)O | inactive | inactive | inactive | 5.98% (inactive) | inactive |  |  |  |  | 
14 | CC(=O)OC[C@H]1O[C@@H](n2ncc(=O)[nH]c2=O)[C@H](OC(C)=O)[C@@H]1OC(C)=O | inactive | inactive | inactive | -6.84% (inactive) | inactive |  |  |  |  | 
15 | C/C=C/C(=O)N(CC)c1ccccc1C | inactive | inactive | inactive | 5.92% (inactive) and 3.5% (inactive) | inactive |  |  |  |  | 
16 | CC(=O)Oc1cccc(C)c1 | inactive | inactive | inactive | 17.7% (inactive) | inactive |  |  |  |  | 
17 | O=C1NC(c2ccccc2)(c2ccccc2)C(=O)N1COP(=O)(O)O | inactive | inactive | inactive | 10.4% (inactive) | inactive |  |  |  |  | 
18 | COC(=O)/C=C\C(=O)OC | inactive | inactive | inactive | 9.62% (inactive) | inactive |  |  |  |  | 
19 | Cn1c(=O)c2[nH]c(Br)nc2n(C)c1=O | inactive | inactive | inactive | -1.12% (inactive) | inactive |  |  |  |  | 
20 | CC(=O)CCC(=O)O | inactive | inactive | inactive | 9% (inactive) | inactive |  |  |  |  | 
21 | CCOC(=O)c1cccnc1 | inactive | inactive | inactive | 14.3% (inactive) | inactive |  |  |  |  | 

Row | Structure (SMILES) | Potency [1] | Potency [2] | Potency [3] | activity (max response) [4] | Potency [5] | Potency [4] | activity change, negative = inhibition [1] | viability (% of control) [2] | viability, % of control [3] | activity change, negative = viability loss [5]
22 | Cc1coc2ccccc2c1=O | inactive | inactive | inactive | 19.3% (inactive) | inactive |  |  |  |  | 
23 | CN1Cc2cc(C(=O)N3CCC(C4CCNCC4)CC3)ccc2NC(CC(=O)O)C1=O (stereo not given) | inactive | inactive | inactive | 10.5% (inactive) | inactive |  |  |  |  | 
24 | CN(C)c1ccc(O)c2c1C[C@H]1C[C@H]3[C@H](N(C)C)C(=O)C(C(N)=O)=C(O)[C@@]3(O)C(=O)C1=C2O | inactive | 20.9 µM (active) | 20.9 µM (active) | -4.3% (inactive) and 1.01% (inactive) | inactive |  |  |  |  | 
25 | NCC(=O)CCC(=O)O | inactive | inactive | inactive | 16.5% (inactive) | inactive |  |  |  |  | 
26 | CN1C(=O)CC(C)(c2ccccc2)C1=O (stereo not given) | inactive | inactive | inactive | -10.7% (inactive) | inactive |  |  |  |  | 
27 | Cc1nn(Cc2ccccc2Cl)c(C)c1CN(C)CC(O)COc1ccc(Cl)cc1 (stereo not given) | inactive | 14.8 µM (active) | 7.42 µM (active) |  | 17.8 µM (active) | 25.1 µM (active) |  |  |  | 
28 | CN(C)CC[C@@H](c1ccc(Br)cc1)c1ccccn1 | inactive | inactive | inactive | 2.25% (inactive) | inactive |  |  |  |  | 
29 | Oc1ccccc1-c1nnco1 | inactive | inactive | inactive | 12.7% (inactive) | inactive |  |  |  |  | 
30 | [O-][n+]1cccc(CO)c1 | inactive | inactive | inactive | 9.62% (inactive) | inactive |  |  |  |  | 
31 | Nc1ccc(/C=C/c2ccc(N)cc2S(=O)(=O)O)c(S(=O)(=O)O)c1 |  |  |  | 11.4% (inactive) |  |  | 6.59% [at 0.91 µM] (inactive) | 106% [at 0.588 µM] (inactive) | 94.1% [at 0.588 µM] (inactive) | -9.73% [at 0.587 µM] (inactive)
32 | CCN(CC)CCNC(=O)c1cc(S(C)(=O)=O)ccc1OC | inactive | inactive | inactive | 12.2% (inactive) | inactive |  |  |  |  | 
33 | NC(N)=NS(=O)(=O)c1ccc(N)cc1 | inactive | inactive | inactive | 7.35% (inactive) | inactive |  |  |  |  | 
34 | Cc1ccc(C(=O)c2ccc(CC(=O)O)n2C)cc1 | inactive | inactive | inactive | 4.18% (inactive) | inactive |  |  |  |  | 
35 | CO[C@@]1(NC(=O)CSC[C@@H](N)C(=O)O)C(=O)N2C(C(=O)O)=C(CSc3nnnn3C)CS[C@@H]21 | inactive | inactive | inactive | -7.39% (inactive) | inactive |  |  |  |  | 
36 | CCc1cccc2c(CCO)c[nH]c12 | inactive | inactive | inactive | 12.9% (inactive) | inactive |  |  |  |  | 
37 | CN1CCOC(c2ccccc2)c2ccccc2C1 (stereo not given) | inactive | inactive | inactive | -0.385% (inactive) | inactive |  |  |  |  | 
38 | O=C(O)Cc1ccc(-c2ccccc2)cc1 | inactive | inactive | inactive | 3.26% (inactive) | inactive |  |  |  |  | 
39 | O=C1c2ccccc2C(=O)C1c1ccccc1 | inactive | inactive | inactive | 5.96% (inactive) | inactive |  |  |  |  | 
40 | CN1N=C(C(N)=O)CCC1=O | inactive | inactive | inactive | 11.7% (inactive) | inactive |  |  |  |  | 
41 | O[C@@H]1CO[C@H]2[C@@H]1OC[C@@H]2O | inactive | inactive | inactive | -0.327% (inactive) | inactive |  |  |  |  | 
42 | CC(C)CCCC(C)NCCC(C)C (stereo not given) | inactive | inactive | inactive | -7.26% (inactive) | inactive |  |  |  |  | 

Row | Structure (SMILES) | Potency [1] | Potency [2] | Potency [3] | activity (max response) [4] | Potency [5] | Potency [4] | activity change, negative = inhibition [1] | viability (% of control) [2] | viability, % of control [3] | activity change, negative = viability loss [5]
43 | CCn1cc(C(=O)O)c(=O)c2cnc(N3CCCC3)nc21 |  |  |  | -7.72% (inactive) |  |  | 25.3% [at 11.5 µM] (inactive) | 74.1% [at 9.25 µM] (inactive) | 103% [at 9.25 µM] (inactive) | -14.1% [at 9.17 µM] (inactive)
44 | FC(F)(F)C(Cl)Br (stereo not given) | inactive | inactive | inactive | -8.02% (inactive) | inactive |  |  |  |  | 
45 | CC(=O)NCCCS(=O)(=O)O | inactive | inactive | inactive | 5.88% (inactive) | inactive |  |  |  |  | 
46 | NCC1CCC(C(=O)Oc2ccc(CCC(=O)O)cc2)CC1 (stereo not given) | inactive | inactive | inactive | 3.63% (inactive) | inactive |  |  |  |  | 
47 | CC(C)[C@@H]1CC[C@@H](C)CC1=O | inactive | inactive | inactive | 11.9% (inactive) | inactive |  |  |  |  | 
48 | CCN1CCN(C(=O)N[C@@H](C(=O)N[C@@H]2C(=O)N3C(C(=O)O)=C(CSc4nnnn4C)CS[C@H]23)c2ccc(O)cc2)C(=O)C1=O | inactive | inactive | inactive | 5.63% (inactive) and -4.45% (inactive) | inactive |  |  |  |  | 
49 | CN(C)CC/C=C1/c2ccccc2COc2ccc(CC(=O)O)cc21 | inactive | inactive | inactive | 1.77% (inactive) and 7.73% (inactive) | inactive |  |  |  |  | 
50 | O=C(COCC(=O)N1CCN(C(c2ccccc2)c2ccccc2)CC1)Nc1ccc(Cl)cc1C(=O)O | inactive | inactive | inactive | -10.1% (inactive) | inactive |  |  |  |  | 
51 | NCCCNCCSP(=O)(O)O |  |  |  | 1.65% (inactive) |  |  | 11.1% [at 11.5 µM] (inactive) | 79.8% [at 9.25 µM] (inactive) | 105% [at 9.25 µM] (inactive) | 0.548% [at 9.17 µM] (inactive)
52 | CC[C@H](C)[C@H](N)C(=O)O | inactive | inactive | inactive | 4.01% (inactive) | inactive |  |  |  |  | 
53 | COc1cc(/C=C/C(N)=O)cc(OC)c1OC | inactive | inactive | inactive | 17.9% (inactive) | inactive |  |  |  |  | 
54 | OCCCc1ccccc1 | inactive | inactive | inactive | 4.32% (inactive) | inactive |  |  |  |  | 
55 | CCCc1c2oc(C(=O)O)cc(=O)c2cc2c(=O)cc(C(=O)O)n(CC)c12 | inactive | inactive | inactive | -2.58% (inactive) | inactive |  |  |  |  | 
56 | CN1CC(=O)NC1=N | inactive | inactive | inactive | 5.44% (inactive) | inactive |  |  |  |  | 
57 | COc1ccc(OC)c(C(O)CNC(=O)CN)c1 (stereo not given) | inactive | inactive | inactive | 12.3% (inactive) | inactive |  |  |  |  | 
58 | CCN(CC)CCNC(=O)c1ccc(N)cc1 | inactive | inactive | inactive | 13% (inactive) | inactive |  |  |  |  | 
59 | C[N+]1(C)CCCC(OC(=O)C(O)(c2ccccc2)c2ccccc2)C1 (stereo not given) | inactive | inactive | inactive | -0.325% (inactive) | inactive |  |  |  |  | 
60 | CCCCCCCC/C=C\CCCCCCCCN | inactive | inactive | inactive | 7.78% (inactive) | inactive |  |  |  |  | 
61 | NS(=O)(=O)c1ccc(C(=O)O)cc1 | inactive | inactive | inactive | 11.4% (inactive) | inactive |  |  |  |  | 
